{"source": "paper PMC4336329", "about": "(PLoS ONE, 2015)", "note": "The campaign covered roughly 310,000 compounds. About 2,200 (0.71%) showed an effect of 50% or more. The effect is printed as a negative number. The sample as a whole holds a higher share of strong results than the screen did."}
{"biological_target": "human ether-à-go-go-related gene (hERG) potassium channel (human, UniProt Q12809)", "sequence (Q12809 whole entry, looked up)": "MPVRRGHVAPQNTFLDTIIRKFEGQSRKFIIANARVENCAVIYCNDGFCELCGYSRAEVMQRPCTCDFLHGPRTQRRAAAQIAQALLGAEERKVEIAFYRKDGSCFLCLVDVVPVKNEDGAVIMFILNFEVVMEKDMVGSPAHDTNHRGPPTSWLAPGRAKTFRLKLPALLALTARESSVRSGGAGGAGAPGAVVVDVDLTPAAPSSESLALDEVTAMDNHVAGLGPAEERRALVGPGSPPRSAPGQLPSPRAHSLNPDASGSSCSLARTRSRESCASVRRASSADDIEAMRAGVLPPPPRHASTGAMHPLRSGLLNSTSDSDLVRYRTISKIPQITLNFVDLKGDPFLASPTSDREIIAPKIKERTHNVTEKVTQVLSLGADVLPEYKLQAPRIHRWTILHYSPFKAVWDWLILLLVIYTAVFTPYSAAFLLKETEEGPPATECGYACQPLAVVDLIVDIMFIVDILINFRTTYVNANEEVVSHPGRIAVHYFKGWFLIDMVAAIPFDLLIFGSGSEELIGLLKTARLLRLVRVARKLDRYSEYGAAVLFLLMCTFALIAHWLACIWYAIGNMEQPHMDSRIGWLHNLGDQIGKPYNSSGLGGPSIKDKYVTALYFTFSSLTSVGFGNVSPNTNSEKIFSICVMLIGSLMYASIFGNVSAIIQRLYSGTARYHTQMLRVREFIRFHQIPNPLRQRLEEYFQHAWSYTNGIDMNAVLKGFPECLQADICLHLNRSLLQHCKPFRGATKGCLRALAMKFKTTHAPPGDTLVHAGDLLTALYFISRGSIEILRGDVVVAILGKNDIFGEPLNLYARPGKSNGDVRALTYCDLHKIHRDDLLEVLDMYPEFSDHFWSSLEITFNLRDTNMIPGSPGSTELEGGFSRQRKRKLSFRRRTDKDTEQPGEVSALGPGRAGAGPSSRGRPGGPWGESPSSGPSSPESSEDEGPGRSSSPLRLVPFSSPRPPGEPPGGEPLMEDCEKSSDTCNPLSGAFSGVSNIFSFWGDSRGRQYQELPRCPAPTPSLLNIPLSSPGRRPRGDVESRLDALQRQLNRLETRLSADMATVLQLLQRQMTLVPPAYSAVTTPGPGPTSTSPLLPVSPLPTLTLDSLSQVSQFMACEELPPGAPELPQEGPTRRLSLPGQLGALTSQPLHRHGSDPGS", "test": "primary screen, population patch clamp on CHO cells stably expressing hERG; higher = less effect of the substance", "units": {"hERG current change (%, negative = inhibition) at 1uM": "%"}}
{"smiles": "CC(C)(C)CN1CCC(n2nccc2NC(=O)c2ccccc2Cl)CC1", "hERG current change (%, negative = inhibition) at 1uM": 4.68}
{"smiles": "CCOc1ccccc1NC(=O)C(NCC1CCCCC1)c1ccccc1", "note": "(centres unmarked)", "hERG current change (%, negative = inhibition) at 1uM": 8.03}
{"smiles": "COc1ccc(/C=C/C(=O)Oc2ccc(C)cc2)cc1", "hERG current change (%, negative = inhibition) at 1uM": 1.29}
{"smiles": "O=C1OCCC1Sc1nc2ccccc2c(=O)n1Cc1ccccc1", "note": "(centres unmarked)", "hERG current change (%, negative = inhibition) at 1uM": -64.6}
{"smiles": "O=C(Nc1ccnn1C1CCN(C2CCCC2)CC1)c1ccccc1", "hERG current change (%, negative = inhibition) at 1uM": 13.3}
{"smiles": "COc1ccc(Nc2nc(N)nc(CN3CCc4ccccc4C3)n2)cc1", "hERG current change (%, negative = inhibition) at 1uM": -23.3}
{"smiles": "CC(=O)C[C@H]1c2ccccc2S(=O)(=O)N1C1CCCC1", "hERG current change (%, negative = inhibition) at 1uM": 14.6}
{"smiles": "CCOC(=O)C1CCCN(Cc2nc(N)nc(Nc3ccc(C)cc3)n2)C1", "note": "(centres unmarked)", "hERG current change (%, negative = inhibition) at 1uM": -47.6}
{"smiles": "COc1ccc(OCC(=O)Nc2cc(-c3nn4c(C)nnc4s3)ccc2C)cc1", "hERG current change (%, negative = inhibition) at 1uM": 3.66}
{"smiles": "CCOc1ccc2nc(N3CCCC(C(=O)NCCCN4CCCCC4)C3)sc2c1", "note": "(centres unmarked)", "hERG current change (%, negative = inhibition) at 1uM": -11.7}
{"smiles": "CO/N=C/C=C1/N(C)c2ccccc2C1(C)C", "hERG current change (%, negative = inhibition) at 1uM": 12.5}
{"smiles": "CC(=O)NC(=S)NNC(=O)CCc1ccccc1", "hERG current change (%, negative = inhibition) at 1uM": 6.91}
{"smiles": "COCCn1c(SCC(=O)N2CCCCC2)nc2ccccc2c1=O", "hERG current change (%, negative = inhibition) at 1uM": -30.8}
{"smiles": "Cc1cccn2c(=O)c3cc(C(=O)NCCCOC(C)C)sc3nc12", "hERG current change (%, negative = inhibition) at 1uM": 9.15}
{"smiles": "N=c1c(C(=O)NCc2ccccc2)cc2c(=O)n3ccccc3nc2n1Cc1ccco1", "hERG current change (%, negative = inhibition) at 1uM": -75.5}
{"smiles": "CCOc1ccccc1Nc1nc(N)nc(CN(C)C2CCCCC2)n1", "hERG current change (%, negative = inhibition) at 1uM": -54.3}
{"smiles": "CCOC(=O)c1nnc(-c2ccccc2)nc1NC", "hERG current change (%, negative = inhibition) at 1uM": 2.74}
{"smiles": "O=C1CC2(CCN(C(=O)c3c(F)cccc3F)CC2)Oc2ccccc21", "hERG current change (%, negative = inhibition) at 1uM": -3.63}
{"smiles": "CC(C)C(C(=O)C=[N+]=[N-])N1C(=O)c2ccccc2C1=O", "note": "(centres unmarked)", "hERG current change (%, negative = inhibition) at 1uM": 11.2}
{"smiles": "Br.CCn1c2c(c(=N)c3c1CCC3)CCC2", "hERG current change (%, negative = inhibition) at 1uM": 6.51}
{"smiles": "COC(=O)c1ccccc1NC(=O)CNc1cc(Cl)ccc1N1CCOCC1", "hERG current change (%, negative = inhibition) at 1uM": -0.671}
{"smiles": "CNC(=S)Nc1cc(C(F)(F)F)ccc1Cl", "hERG current change (%, negative = inhibition) at 1uM": -4.86}
{"smiles": "CCN1C(=O)c2ccc(C(=O)NCc3ccco3)cc2C1=O", "hERG current change (%, negative = inhibition) at 1uM": 11}
{"smiles": "CN(C)S(=O)(=O)c1ccc(C(=O)NCc2ccccn2)cc1", "hERG current change (%, negative = inhibition) at 1uM": 14.5}
{"smiles": "COc1ccc(CN(C)CC2CCCN(CCc3ccc(F)cc3)C2)cc1OC", "note": "(centres unmarked)", "hERG current change (%, negative = inhibition) at 1uM": -8.47}
{"smiles": "COc1ccc(NC(C)=O)cc1S(=O)(=O)N1CCN(C/C=C/c2ccccc2)CC1", "hERG current change (%, negative = inhibition) at 1uM": -48.1}
{"smiles": "COCCNc1nc(SCC(=O)N2CCN(c3ccccc3OC)CC2)nc2ccccc12", "hERG current change (%, negative = inhibition) at 1uM": -92.9}
{"smiles": "NC(=S)Nc1cccc2cc3ccccc3cc12", "hERG current change (%, negative = inhibition) at 1uM": 0.594}
{"smiles": "CC(=O)Nc1ccc(S(=O)(=O)NCCC(=O)OCC(=O)c2ccccc2)cc1", "hERG current change (%, negative = inhibition) at 1uM": 6.41}
{"smiles": "CCN(CC)c1ccc(C(=O)c2ccccc2C(=O)O)c(O)c1", "hERG current change (%, negative = inhibition) at 1uM": 11.7}
{"smiles": "CCOC(=O)C1(C)Oc2ccc(S(=O)(=O)CC)cc2NC1=O", "note": "(centres unmarked)", "hERG current change (%, negative = inhibition) at 1uM": 16.3}
{"smiles": "O=C(COc1ccc(Br)cc1Cl)NC1CCN(Cc2ccccc2)CC1", "hERG current change (%, negative = inhibition) at 1uM": -16.4}
{"smiles": "CCN(CC)CC(=O)Nc1cc(N(C)C)nc2ccccc12.O=C(O)C(=O)O", "hERG current change (%, negative = inhibition) at 1uM": 6.57}
{"smiles": "COc1ccc(C(=O)CN(C(=O)c2ccc(Cl)cc2)N2C(=O)C3CCCCC3C2=O)cc1", "note": "(centres unmarked)", "hERG current change (%, negative = inhibition) at 1uM": 10.8}
{"smiles": "O=C(NCc1ccccc1)C1(C(F)(F)F)C/C(=C\\CCO)CCCO1", "note": "(centres unmarked)", "hERG current change (%, negative = inhibition) at 1uM": 14.1}
{"smiles": "COc1ccc(C(=S)N2CCOCC2)cc1OC(=O)c1ccc([N+](=O)[O-])cc1[N+](=O)[O-]", "hERG current change (%, negative = inhibition) at 1uM": -63.1}
{"smiles": "O=C(CC1SC(=Nc2ccc(OC(F)F)cc2)N(CCN2CCOCC2)C1=O)Nc1ccc(F)cc1F", "note": "(centres unmarked)", "hERG current change (%, negative = inhibition) at 1uM": -80.4}
{"smiles": "CC(=O)Cc1ccccc1OCC(=O)O", "hERG current change (%, negative = inhibition) at 1uM": 18.9}
{"smiles": "O=C(O)C(=O)O.c1ccc(-c2ccccc2OCCOCCN2CCCCC2)cc1", "hERG current change (%, negative = inhibition) at 1uM": -18.9}
{"smiles": "CN1CCN(CC(=O)Nc2c(C(=O)C3CC3)oc3ccccc23)CC1", "hERG current change (%, negative = inhibition) at 1uM": -16.9}
{"smiles": "CC1(C)Cc2c(cnn2-c2ccccc2)C(NC(=O)c2ccc[n+]([O-])c2)C1", "note": "(centres unmarked)", "hERG current change (%, negative = inhibition) at 1uM": 8.68}
{"smiles": "O=C(CCn1c(=O)c2sccc2n(Cc2cc(=O)n3ccccc3n2)c1=O)NCc1ccco1", "hERG current change (%, negative = inhibition) at 1uM": -25.1}
{"smiles": "CCOc1ccc(N(CC(=O)OC)S(=O)(=O)c2ccc(OC)c(OC)c2)cc1", "hERG current change (%, negative = inhibition) at 1uM": -0.463}
{"smiles": "COc1ccc(C(=O)C2CCCN(Cc3cn(C)nc3-c3ccccc3)C2)cc1F", "note": "(centres unmarked)", "hERG current change (%, negative = inhibition) at 1uM": -19.1}
{"smiles": "CC(=O)c1nc2ccccc2n1Cc1ccccc1", "hERG current change (%, negative = inhibition) at 1uM": 9.31}
{"smiles": "COc1ccc(N2CCN(C(=O)Cn3cnc4c(cnn4-c4ccccc4)c3=O)CC2)cc1", "hERG current change (%, negative = inhibition) at 1uM": 5.22}
{"smiles": "Cl.Fc1ccc(C(OCCN2CCCC2)c2ccc(F)cc2)cc1", "hERG current change (%, negative = inhibition) at 1uM": -37.9}
{"smiles": "COc1nnc(-c2ccc(C)cc2)c2ccccc12", "hERG current change (%, negative = inhibition) at 1uM": 13.6}
{"smiles": "c1ccc2c(c1)nnn2Cc1nnc2sc(-c3ccc4c(c3)OCCO4)nn12", "hERG current change (%, negative = inhibition) at 1uM": 9.84}
{"smiles": "CN(Cc1nc2ccccc2c(=O)[nH]1)C(=O)c1cccc(S(=O)(=O)N2CCCCCC2)c1", "hERG current change (%, negative = inhibition) at 1uM": 4.23}
{"smiles": "COc1ccc(CN2CCC(C(=O)c3cccc(Cl)c3)CC2)cc1", "hERG current change (%, negative = inhibition) at 1uM": -66.8}
{"smiles": "CCN(CC(=O)Nc1ccc(C(=O)OC)cc1)C1CCCCC1", "hERG current change (%, negative = inhibition) at 1uM": 16.3}
{"smiles": "O=C(Cn1cc2c(n1)CCCC2)N1CCCC1", "hERG current change (%, negative = inhibition) at 1uM": 8.36}
{"smiles": "CCN(CC)CCNCC(O)(c1ccc(Cl)cc1)c1ccc(Cl)cc1", "hERG current change (%, negative = inhibition) at 1uM": -84.4}
{"smiles": "c1cnc2ccc(C(c3nnnn3C3CCCCC3)N3CCN4CCCC4C3)cc2c1", "note": "(centres unmarked)", "hERG current change (%, negative = inhibition) at 1uM": -96.9}
{"smiles": "O=[N+]([O-])c1cc(NS(=O)(=O)c2ccc(Cl)nc2)ccc1Cl", "hERG current change (%, negative = inhibition) at 1uM": -0.66}
